The values below come from PubChem BioAssay AID778 (Sanford-Burnham Center for Chemical Genomics, 2007).

The whole screen tested about 96,000 compounds, of which about 20,000 (21%) were called active. Not all results are given here. A number with no mark means an inactive call.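 How the source made its calls: active means CYP2C19 inhibition above a set limit at 5 µM in the primary screen (cut at about 50% in these data); inactive means the rest.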

In the assay the target is Cytochrome P450 2C19 (Homo sapiens) (UniProt P33261). The experiment in a line: blockers of cytochrome P450 2C19 activity – biochemical, luminescence, ADME assay, primary screen (AID 778).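 Further: plate controls were negative control wells for no effect and 2.5 mM tranylcypromine positive control for full effect.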 Conditions: CYP2C19 Supersomes, luciferin-H EGE luminescence, 30 min; at 5 µM; hits give high values.
Sequence of Cytochrome P450 2C19 (Homo sapiens) (P33261 whole entry, looked up): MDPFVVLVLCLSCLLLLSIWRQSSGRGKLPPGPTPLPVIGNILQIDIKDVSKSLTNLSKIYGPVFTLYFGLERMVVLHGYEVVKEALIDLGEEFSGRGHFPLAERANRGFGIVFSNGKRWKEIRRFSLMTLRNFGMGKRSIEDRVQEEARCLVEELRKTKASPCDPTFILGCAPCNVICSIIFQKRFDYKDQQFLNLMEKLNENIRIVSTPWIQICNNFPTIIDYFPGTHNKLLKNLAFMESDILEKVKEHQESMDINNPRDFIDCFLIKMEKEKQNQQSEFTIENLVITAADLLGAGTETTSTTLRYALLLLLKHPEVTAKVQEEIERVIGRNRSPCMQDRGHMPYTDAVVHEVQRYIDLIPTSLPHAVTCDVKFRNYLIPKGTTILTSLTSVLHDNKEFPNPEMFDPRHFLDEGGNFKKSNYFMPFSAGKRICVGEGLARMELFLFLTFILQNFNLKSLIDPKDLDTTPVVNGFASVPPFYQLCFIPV
As for `Nc1nc(Br)c2ccccc2c1-c1ccc(F)cc1`, the inhibition (as a rule, the drop in the measured response relative to a control, in per cent) is 18.7%. On to `COC(=O)c1ccc(COC(=O)c2c(C)nn(Cc3ccccc3Cl)c2Cl)o1`, for which the inhibition is 90.5% (active).

As for `COc1c(O)cccc1-c1nnn(CCC(=O)OCC(=O)c2ccccc2)n1`, the inhibition was 19.5%.

Regarding `Cc1cccc(N(CC(=O)Nc2ccc(-c3nc4ccc(C)cc4s3)cc2)S(C)(=O)=O)c1`, the inhibition is 1.8%.

Take `COc1ccc(/C=C(\NC(=O)c2ccc(OC)c(OC)c2)C(=O)NCCc2c[nH]c3ccccc23)cc1`: the inhibition was 35.2%. Take `CCCNS(=O)(=O)c1ccc2c(c1)CCCN2C(C)=O`: the inhibition is 0.6%. In the case of `O=C(NCc1ccc2c(c1)OCO2)C12CC3CC(CC(C3)C1)C2` it was 26.4%; in that of `Cc1noc(C)c1CSc1nnc2ccc3ccccc3n12`, 23.4%. In the case of `CCOC(=O)c1cc2occc2n1CC(=O)NC1CCC(C)CC1` (centres undefined) it was 56.3% (active). In the case of `COc1ccccc1N1CCN(C(=O)c2cn(-c3ccccc3)nc2-c2cccnc2)CC1` it was 93.8% (active). Regarding `CCc1ccccc1N(CC(=O)NCCSCc1ccco1)S(C)(=O)=O`, the inhibition was 24%. In the case of `O=C1c2ccccc2C(O)N1Cc1ccccc1Cl` (centres undefined) it was 80.7% (active). In the case of `CCNS(=O)(=O)c1ccc(NC(=O)Nc2cccc(OC)c2)cc1` it was 25.1%; in that of `Cn1c(=O)n(C)c2cc(C(=O)Nc3ccc4c(c3)OCO4)ccc21`, -13.9%. In the case of `CCOC(=O)CC1=CC(=O)Nc2ccccc2N1` it was 12.4%; in that of `COC(=O)C(C(=O)Nc1cccc(C)n1)C1CCCCCC1` (centres undefined), 80.7% (active). `CC(C)C(c1nnnn1CCc1ccccc1)N1CCN(C(=O)c2ccco2)CC1` (centres undefined): the inhibition is 15.7%.

With `CN1/C(=C\C(=O)c2oc3ccccc3c2N)C(C)(C)c2ccccc21`, the inhibition is 47.9%.

As to `CCOC(=O)c1cc2n(c1N)-c1ccccc1C2=O`, the inhibition was 26.7%.

Consider `Cc1nc(NNC(=O)c2ccccc2)cc(-c2ccccc2)n1`, for which the inhibition is -0.2%. With `Cc1cc(=O)oc2cc(NC(=O)C3CC(=O)N(Cc4ccccc4)C3)ccc12` (centres undefined), the inhibition was 52.5% (active).

As for `Cc1cc2cc(CN(Cc3cccs3)Cc3nnnn3CC3CCCO3)c(=O)[nH]c2cc1C` (centres undefined), the inhibition is 34.3%. In the case of `O=C(C1=C(O)C(=O)N(c2ncccn2)C1c1cccs1)c1ccco1` (centres undefined), the inhibition was 1.3%. `O=C(/C=C/c1cccs1)c1cc(Cl)ccc1OC(=O)N1CCOCC1`: the inhibition was 90.6% (active). In the case of `O=C(CN1C(=O)NC(Cc2ccccc2)(Cc2ccccc2)C1=O)NCC1CCCCC1` it was 41.6%; in that of `CCCCN(C)C(=O)C1CCN(Cc2ccccn2)CC1`, -6.2%; in that of `CC(C)C(=O)N1CCN(CCN=CC2=C(O)CC(c3ccco3)CC2=O)CC1` (centres undefined), 2.8%.

Turning to `COc1ccc(OC)c2c1sc(=NC(=O)CN1C(=O)CCC1=O)n2C`, the inhibition is 11.6%.

Regarding `CCS(=O)(=O)Nc1ccc(C2=NN(S(=O)(=O)c3ccc(F)cc3)C(c3ccco3)C2)cc1` (centres undefined), the inhibition is 82.8% (active). In the case of `O=C(NNS(=O)(=O)c1ccc(Cl)cc1)C1CCN(Cc2ccccc2)CC1` it was 6%; in that of `CN(CC(=O)Nc1cccc2c1CCCC2)S(=O)(=O)c1ccc(Cl)cc1`, -15.4%; in that of `COc1ccc(NS(=O)(=O)c2ccc(NC(C)=O)cc2)cc1OC`, 43.3%. In the case of `O=C(CSc1nnc(Cn2cnc3ccccc32)o1)c1ccccc1` it was 6.9%; in that of `Cc1nc(NC2=NC(C(=O)Nc3ccc(Cl)cc3)CC(=O)N2)nc2ccccc12` (centres undefined), 2.5%; in that of `O=C1CC(N2CCN(C(c3ccccc3)c3ccccc3)CC2)C(=O)N1` (centres undefined), 8.8%. In the case of `COc1cccc(N2CCN(C3CC(=O)N(c4ccc(Cl)cc4)C3=O)CC2)c1` (centres undefined) it was -17.1%; in that of `Cc1ccc(S(=O)(=O)N2C3C=CC(C3)C2C(=O)O)cc1` (centres undefined), 10.3%; in that of `Cc1ccc(F)cc1NC(=O)c1ccc2c(c1)OCO2`, 33.3%. Regarding `O=C(c1cccs1)N1CCN(Cc2ccc3c(c2)OCO3)CC1`, the inhibition was 56.9% (active). In the case of `Nc1c(C(=O)NCc2ccccc2)nnn1Cc1cccc(Cl)c1` it was 6.4%. `C=CCNC(=S)NNc1ncnc2sc3c(c12)CC(C)(C)OC3`: the inhibition was 17.9%.

Take `CC(=O)c1cc(C#N)c(SCC(=O)C(C)(C)C)nc1C`: the inhibition is 34.4%. In the case of `Cc1nn(-c2ccccc2)c(C)c1C(=O)OCC(=O)NC(=O)NC1CCCCC1` it was 28.3%; in that of `O=C(CN1CCN(c2ncc(C(F)(F)F)cc2Cl)CC1)Nc1ccc2c(c1)OCO2`, 22%.

In the case of `CC1(C)COC(c2cccn2Cc2ccccc2Cl)=N1`, the inhibition was 2.4%. In the case of `CC(C)(C)NC(=O)NC(=O)COC(=O)CCC1CCCCC1` it was -4.7%; in that of `O=C(NCCCN1CCOCC1)c1cnn2c(-c3ccccc3)cc(-c3ccccc3)nc12`, -3.7%; in that of `COc1ccc(-n2nc3c(c2NC(=O)Cc2cccc(C)c2)CS(=O)C3)cc1` (centres undefined), 76.9% (active).

Regarding `Cc1ccc(C(=O)COc2cccc(NC(=O)c3ccco3)c2)cc1`, the inhibition was 32.7%. In the case of `Cc1ccc(C2NC(=S)NC3=C2N2CCC3CC2)cc1` (centres undefined) it was -8.9%; in that of `COc1ccc(-n2c(SCC(=O)Nc3sc4c(c3C#N)CCCC4)nnc2-c2ccc(O)cc2)cc1`, 26.8%. As for `O=C(CSc1nnc(-c2cccnc2)n1Cc1ccco1)c1ccc(Cl)c(Cl)c1`, the inhibition was 79.7% (active). On to `Cc1cccc(NC(=O)Cn2cc(C(=O)c3ccco3)c3ccccc32)c1`, for which the inhibition was -13.3%. In the case of `CCOC1CS(=O)(=O)CC1OCC` (centres undefined) it was -10.9%; in that of `COc1ccc(Nc2nc(Cl)nc(NCc3ccco3)n2)cc1`, 4%. In the case of `CCSc1nnc(NC(=O)Cc2ccccc2OC)s1` it was 36.5%; in that of `Cc1cc(C)c([N+](=O)[O-])cc1-c1ccc(/C=N/NC(=O)c2nonc2N)o1`, 3.8%.

Regarding `CCOC(=O)c1ccccc1NC(=O)CC1Nc2ccccc2NC1=O` (centres undefined), the inhibition was 8.5%. In the case of `Cc1c(Nc2nc3ccccc3nc2NS(=O)(=O)c2cccs2)c(=O)n(-c2ccccc2)n1C` it was 1%; in that of `O=C(Nc1nnc(C2CC2)s1)c1ccccn1`, 20.4%; in that of `CC1=NN(C(C)C)C(=O)C1`, -6.9%. For `O=C(Nc1ccccc1C(=O)N1CCOCC1)C1CCC(=O)N1C1CCCC1` (centres undefined), the inhibition is -12.6%. `COc1cccc(N2CCN(C(=O)C3CCCN(S(=O)(=O)c4cnc[nH]4)C3)CC2)c1` (centres undefined): the inhibition is 25.3%. In the case of `COc1cccc(-n2c(SCC(=O)NC3CCCCC3)nc3n[nH]c(C)c3c2=N)c1` it was 50.9% (active).
